Experimental data taken from the supplement of paper PMC10681739.

How the values were obtained:
ETS1 [1] = target: T1, ETS1 (UniProt P14921); assay: ETS1 binding intensity (PBM fluorescence), ETS1 alone (arbitrary fluorescence units); higher = stronger binding; conditions: ETS1 concentration 1 nM; RUNX1 concentration 0 nM
T1 sequence: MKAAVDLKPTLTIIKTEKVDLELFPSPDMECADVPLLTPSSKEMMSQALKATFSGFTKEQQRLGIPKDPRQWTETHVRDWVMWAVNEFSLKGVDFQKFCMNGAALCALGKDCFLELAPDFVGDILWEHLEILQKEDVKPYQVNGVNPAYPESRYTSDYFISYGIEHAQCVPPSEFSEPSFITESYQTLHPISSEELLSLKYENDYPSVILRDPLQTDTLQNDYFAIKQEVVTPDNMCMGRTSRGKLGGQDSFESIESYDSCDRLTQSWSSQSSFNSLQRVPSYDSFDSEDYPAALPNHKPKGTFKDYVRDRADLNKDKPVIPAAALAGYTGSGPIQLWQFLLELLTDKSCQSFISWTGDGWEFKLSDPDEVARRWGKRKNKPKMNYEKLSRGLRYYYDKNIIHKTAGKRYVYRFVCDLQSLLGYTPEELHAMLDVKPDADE

RUNX1 [2] = target: RUNX1 (UniProt Q01196); assay: RUNX1 binding intensity (PBM fluorescence), RUNX1 alone (arbitrary fluorescence units); higher = stronger binding; conditions: RUNX1 concentration 2 nM; ETS1 concentration 0 nM
Procedure: (§1)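 Cooperative gcPBM on 36-bp genomic probes with neighbouring ETS1 and RUNX1 sites. Recombinant human RUNX1 (2 nM) was incubated alone or with ETS1 (25 nM) and detected with anti-RUNX1 antibody plus Alexa488 secondary. Values are medians over 4 replicate spots; the RUNX1+ETS1 data were normalised to the RUNX1-only data. The probes sit in constant array flanks that are not printed.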

ETS1 [3] = target: T1, ETS1; assay: ETS1 binding intensity (PBM fluorescence) in presence of RUNX1, normalised to ETS1-only experiment (arbitrary fluorescence units); higher = stronger binding; conditions: ETS1 concentration 1 nM; RUNX1 concentration 25 nM
RUNX1 [4] = target: RUNX1 (UniProt Q01196); assay: RUNX1 binding intensity (PBM fluorescence) in presence of ETS1, normalised to RUNX1-only experiment (arbitrary fluorescence units); higher = stronger binding; conditions: RUNX1 concentration 2 nM; ETS1 concentration 25 nM
Procedure: as §1
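Throughout, for RUNX1 binding intensity (PBM fluorescence) in presence of ETS1, normalised to RUNX1-only experiment: Full-length recombinant human ETS1 or RUNX1 bound to double-stranded 36-bp genomic probes on microarrays, detected by protein-specific primary antibody and Alexa488 secondary, spot fluorescence as median of four replicate spots.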
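Throughout, for RUNX1 binding intensity (PBM fluorescence), RUNX1 alone: Full-length recombinant human RUNX1 bound to double-stranded 36-bp genomic probes on a high-density microarray, scored as Alexa488 fluorescence per spot via anti-RUNX1 antibody, median of four replicate spots.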

RUNX1, sequence (Q01196 whole entry): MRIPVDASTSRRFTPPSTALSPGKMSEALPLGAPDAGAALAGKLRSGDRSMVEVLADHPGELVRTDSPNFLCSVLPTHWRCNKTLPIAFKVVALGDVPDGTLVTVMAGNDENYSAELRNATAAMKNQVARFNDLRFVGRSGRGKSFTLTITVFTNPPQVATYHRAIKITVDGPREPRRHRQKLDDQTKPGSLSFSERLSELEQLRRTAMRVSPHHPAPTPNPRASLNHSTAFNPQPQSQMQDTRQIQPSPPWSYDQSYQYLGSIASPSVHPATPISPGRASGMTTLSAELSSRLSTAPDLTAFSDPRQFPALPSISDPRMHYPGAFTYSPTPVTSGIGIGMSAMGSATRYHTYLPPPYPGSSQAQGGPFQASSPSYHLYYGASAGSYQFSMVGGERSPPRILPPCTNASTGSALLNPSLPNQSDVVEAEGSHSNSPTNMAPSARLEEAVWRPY

Row | Sequence | ETS1 binding intensity (ETS1 [1]) | RUNX1 binding intensity (RUNX1 [2]) | ETS1 binding intensity (ETS1 [3]) | RUNX1 binding intensity (RUNX1 [4])
1 | GACCTGGGCAGGAAGAGCGGCATGTGGGGCCCCCTG | 875 | 714 | 795 | 874
2 | GCGCAAGCAGGAAGCGTTTGCGGTGATCCCGGCGAC | 1890 | 746 | 9000 | 2000
3 | AGAAGCTTCTACAGGAAACCACTAATGGAGACAGAG | 1440 | 782 | 1970 | 958
4 | AAGAACCTAGAGGATGTGTGGTTTTATGTGCAGGGT | 710 | 914 | 1830 | 1150
5 | AATCATTTCCTGCCCTAACGTTTGTGGTCTGCCTAG | 728 | 832 | 1720 | 2760
6 | GGCCCCTGCTTCCGGGTGTGACGCGAACCGCGGGCA | 616 | 687 | 1050 | 1400
7 | TGAAGCCATGGTTTCCTGTCTGCGGCTCAGATCAAG | 1020 | 717 | 1600 | 1490
8 | CAGCAGCACCTGCATCCGCTGCGGGAGTCCGAGCCG | 515 | 778 | 491 | 1030
9 | CCTCTTGCTGCCTCTTCCTGTGGTCTTTTCTCTGTC | 737 | 1840 | 951 | 2720
10 | GACTGCACTTCCTCTGCTTCGAGGTCGGTGGTTAGC | 535 | 874 | 653 | 1450
11 | GAACCACTTCCCTGAAACCATTTACCACATAAATCT | 383 | 1510 | 904 | 2470
12 | CCCACAGGAAATCCCCTGGTCTGTGGCGCCTCTGAT | 881 | 766 | 823 | 1110
13 | AGGCGCCGGAAAAACTACATCTCCCACAATCCTCGG | 484 | 965 | 396 | 913
14 | GGGGCTGTGCTTCCGGCTGTTTGTGCGGTTTTGTGC | 1650 | 1520 | 6750 | 4340
15 | AGGCCGCCTACAGGATGTTGGAAACCACAGGGCCCG | 2910 | 765 | 29100 | 2660
16 | CCAGACCCGGCGGAACTACCGTGCCCACAAGGCAGC | 396 | 876 | 564 | 894
17 | GCTCCTCCCGGATATAAAGCCCCAAACCACGCCACT | 724 | 1140 | 1610 | 1410
18 | ACCCTGAAATTACCCGGATGTGGTCCCCGCGCGCGC | 6470 | 898 | 8100 | 1930
19 | AACAAACAGTAGGCAGGAAGTGGTTAAACCGAAAGG | 8580 | 897 | 28900 | 3590
20 | CTGCCGCGACAGACAGGATGTGGCTTCTGCTCTGTC | 8750 | 610 | 16900 | 1960
21 | CGGGCGAGCGCAGGATGCGGTTGTCGAACGCGCGGC | 764 | 762 | 1050 | 1100

Row | Sequence | ETS1 binding intensity (ETS1 [1]) | RUNX1 binding intensity (RUNX1 [2]) | ETS1 binding intensity (ETS1 [3]) | RUNX1 binding intensity (RUNX1 [4])
22 | TCACTCTAACAGGATATTGTGGTTAACTATGTTGCC | 2460 | 2580 | 17400 | 14800
23 | GCCGCGCGGAAGCCTCCGCCCTGTGGTTTTGGAGCC | 368 | 1030 | 993 | 1530
24 | AACGGACCCGGAAGGGGCAGGTCTTGTGGGCGGGTC | 814 | 822 | 1420 | 904
25 | TGCGCCGCGGAACCCGGAAGTGGTCACGGAGCTCGG | 10600 | 766 | 23400 | 3970
26 | CCGGGACCGGAAGAGGGAGCCGTGGTTGCTGGAACT | 3040 | 744 | 4030 | 1960
27 | TGTGTCACTTCCCTATCTGTTGCGGTTGTTCACTCC | 409 | 1340 | 841 | 2930
28 | CAGCTCCGACTTCCGGGTGCGGTACGGCGAAGCAGA | 1320 | 756 | 1610 | 2140
29 | TATTTCCTGTGCACAGAAGCAGCTGGGCCGCAGAGT | 557 | 697 | 680 | 1940
30 | CGGGTTGGGCAGGAAGCAGCATGACCGCAGTGGGTC | 1740 | 959 | 17000 | 3250
31 | TGCCTTCTACTCCGGAACTCAGACCGCTGCCTTCTA | 759 | 1090 | 979 | 946
32 | GTGCTAAGTGAGGAAGTGCAGTTTACCGCACGGTGG | 839 | 675 | 2410 | 935
33 | TGCACCCGCCACTTCCGCATCGAACCGCCGCTTCAA | 1100 | 1030 | 1140 | 3470
34 | GTGGGGGTGACAGGATGCGGGTAGAGGGCTCAGCCA | 1950 | 909 | 2770 | 1460
35 | TTGTCAGATGGCGAAGGAAACCGCGAAATTCGCCAT | 608 | 1270 | 1270 | 1050
36 | ACCATCCTGTAGTCTGTTAAGTGAGCAACCGCATTA | 447 | 1130 | 948 | 1900
37 | GTAAAAGAGGAAGTAACACCTCCTTGCGGTTGAGAC | 1450 | 1020 | 6840 | 3280
38 | CTGAGCCGGGACCGGAAGCCGCACCGCCCCCCGCGC | 18400 | 828 | 21700 | 1770
39 | TTTCAAAACCCGGAAATGACCGCCAGGCTGGCATCA | 7800 | 859 | 6320 | 1380
40 | CTCCTGTTCCGGCTCAAAGGGAAACCGCTGCTTTTC | 605 | 1210 | 907 | 1460
41 | ACCACGAGCCCAGGATGCGGTTTATGCGCTGTCGGG | 699 | 2660 | 2890 | 4230
